Assay results: PubChem BioAssay (NCATS)
Inconclusive results are not listed. Values without a mark were called inactive. Active and inactive are the calls of the source. Calls come from the whole dose curve; as a rule, active = well fitted inhibition curve with a large enough effect; inconclusive = small, poorly fitted or top-dose-only effect; inactive = no such curve, though single readings can be large or run the other way.

Each compound was assayed on Zika virus NS2B-NS3 protease (linked construct) (assay: Primary screen NINDS Rhodamine qHTS for Zika virus inhibitors (AID 1347160; note: nearly all actives have a fitted effect of over 55% in size)). Conditions: purified NS2B-NS3 protease, Rhodamine110 substrate fluorescence; series mostly up to 57.1 µM; activity change, negative = inhibition: at the top concentration.
Summary of the method: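 Rhodamine110-peptide cleavage (1.5 µM substrate) by 25 nM linked NS2B-NS3 enzyme at pH 8.0 (Tris, Tween 20), after 15 min RT preincubation with compounds; 15-min fluorescence change normalized to controls and Hill-fitted.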
% is set by controls: 0 for no effect and ±100 for the full control effect; potency is the fitted concentration of half-maximal effect.

Row | Structure (SMILES) | outcome | activity change, negative = inhibition | Potency
1 | N#Cc1cc(F)cc(-c2nc(-c3ccccn3)no2)c1 | inactive | – | –
2 | CC[C@]1(O)CC2CN(CCc3c([nH]c4ccccc34)[C@@](C(=O)OC)(c3cc4c(cc3OC)N(C=O)[C@H]3[C@@](O)(C(=O)OC)[C@H](OC(C)=O)[C@]5(CC)C=CCN6CC[C@]43[C@@H]65)C2)C1 (stereo not given in full) | – | 71.8% [at 33.1 µM] | –
3 | C=C1CCC2C(C)(C)CCC[C@]2(C)[C@H]1C/C=C(\CO)C(=O)C(=O)O (stereo not given in full) | – | -8.84% [at 33.1 µM] | –
4 | C/C(=C/CO)CC[C@@H]1[C@@](C)(O)CCC2C(C)(C)CCC[C@]21C (stereo not given in full) | – | -14.7% [at 33.1 µM] | –
5 | OC[C@H]1O[C@@H](Oc2ccccc2)[C@H](O)[C@@H](O)[C@@H]1O | – | -12.5% | –
6 | CC1OC(O[C@H]2CC[C@@]3(C)C(CC[C@]4(C)C3CC=C3C5CC(C)(C)CC[C@]5(C(=O)OC5OC(CO)C(OC6OC(COC7OCC(O)C(O)C7O)C(O)C(O)C6O)C(O)C5O)CC[C@]34C)C2(C)C)C(O)C(O)C1OC1OCC(OC2OCC(O)C(O)C2O)C(O)C1O (stereo not given in full) | – | -22.7% [at 10.7 µM] | –
7 | CC1=CC(=O)[C@]2(O[C@@H]3O[C@@H](C)[C@H](O)[C@@H](O)[C@H]3OC(=O)/C=C/c3ccccc3)C=CO[C@@H](O[C@@H]3O[C@H](CO)[C@@H](O)[C@H](O)[C@H]3O)[C@H]12 | – | -26.5% [at 15.1 µM] | –
8 | CC(C)CCC[C@@H](C)[C@H]1CC[C@H]2[C@@H]3CC(=O)[C@H]4C[C@@H](O)CC[C@]4(C)[C@H]3CC[C@]12C | – | -21.1% | –
9 | CC(C)(C#N)c1ccc(N2C(=O)OCc3cnc4ccc(-c5cnc6ccccc6c5)cc4c32)cc1 | – | 6.42% | –
10 | Clc1cc2c(NC3CCCC3)nnc(-c3ccncc3)c2cc1Cl | – | -40.4% [at 15.1 µM] | –
11 | CC(O)c1cc(C(=O)N[C@@H](C)Cn2ccc(-c3ccc(C#N)c(Cl)c3)n2)n[nH]1 (stereo not given in full) | – | -5.02% | –
12 | O=S(=O)(Nc1ccccn1)c1ccc(N=Cc2c(O)[nH]c3ccc4ncsc4c23)cc1 | – | 12% [at 10.7 µM] | –
13 | CC1(C)CC[C@]2(C(=O)O[C@@H]3O[C@H](CO)[C@@H](O)[C@H](O)[C@H]3O)CC[C@]3(C)C(=CCC4[C@@]5(C)CC[C@H](O[C@@H]6O[C@H](C(=O)O)[C@@H](O)[C@H](O)[C@H]6O)C(C)(C)C5CC[C@]43C)C2C1 (stereo not given in full) | – | -16.1% [at 15.1 µM] | –
14 | COc1c2c(c(CO)c3c1C(=O)OC3)OC1(C)CCC3(O)C(C)(C)OC(=O)CCC3(C)C1C2 (stereo not given) | – | -1.44% [at 33.1 µM] | –
15 | CN(C)CC1CCOC1(c1ccccc1)c1ccccc1 (stereo not given) | – | 38% [at 15.1 µM] | –
16 | CC1OC(OC2C(O)C(OC3CCC4(C)C(CCC5(C)C4CC=C4C6CC(C)(COC7OC(CO)C(O)C(O)C7O)CC(O)C6(C)CCC45C)C3(C)C)OC(C(=O)O)C2O)C(O)C(O)C1OC1OCC(O)C(O)C1O (stereo not given) | – | -26.7% [at 15.1 µM] | –
17 | Cc1cc(C)c(CNC(=O)c2cc(-c3ccc(CN4CCOCC4)cc3)cc3c2cnn3C2CCCC2)c(=O)[nH]1 | – | 14.5% | –
18 | CC12CCC(=O)C=C1C(O)CC1C2C(O)CC2(C)C1CC[C@]2(O)C(=O)CO (stereo not given in full) | – | 17.1% [at 15.1 µM] | –
19 | C=CC1(C)C=C2C(=O)OC(=O)C3=C(CCCC3(C)C)C2(O)CC1 (stereo not given) | inactive [at 33.1 µM] | – | –
20 | CC(C)C(C(=O)N(C)C(C)C(N)=O)N(C)C(=O)C1CCCN1C(=O)/C=C/C=C/C(O)C(C)O (stereo not given) | – | 31.7% [at 33.1 µM] | –

Row | Structure (SMILES) | outcome | activity change, negative = inhibition | Potency
21 | CC(=O)O[C@H]1C[C@@](O)(C(C)C)C2[C@@H](OC(=O)c3ccc(O)cc3)C[C@@]3(C)O[C@H]3C[C@]21C (stereo not given in full) | – | -6.41% [at 33.1 µM] | –
22 | C/C=C/c1ccc2c(c1)[C@@H](C)[C@H](c1ccc(O)cc1)O2 | – | 2.87% | –
23 | Cc1ccc(S(=O)(=O)Nc2ccccc2N2CCCCC2)s1 | – | 1.04% | –
24 | COc1ccc(CC2C(=O)NC(C)C(=O)N(C)C3Cc4ccc(cc4)Oc4cc(ccc4OC4OC(CO)C(O)C(O)C4O)CC(C(=O)NC(C)C(=O)NC(C)C(=O)N2C)N(C)C3=O)cc1 (stereo not given) | – | -11.7% [at 15.1 µM] | –
25 | CC(=O)O[C@H]1CC[C@H](C)[C@@]2(C)[C@H](OC(C)=O)c3c(C)coc3C(=O)[C@H]12 | inactive [at 33.1 µM] | – | –
26 | Cc1cc(N2CCN([C@@H]3CN[C@H](C(=O)N4CCSC4)C3)CC2)n(-c2ccccc2)n1 | – | -17.4% | –
27 | [N-]=[N+]=N[C@]1(CO)O[C@@H](n2ccc(=O)[nH]c2=O)[C@@H](O)[C@@H]1O | – | 28% | –
28 | CCC[C@@H]1O[C@@H]2C[C@H]3[C@@H]4CCC5=CC(=O)C=C[C@]5(C)[C@H]4[C@@H](O)C[C@]3(C)[C@]2(C(=O)CO)O1 | – | -0.269% | –
29 | CC(=O)O[C@@H]1CC(C)=C2[C@H]1[C@H](C)CC[C@H]2/C=C(\C)C(=O)O | – | 0.228% | –
30 | CC(C)(O)/C=C/CC(C)(O)C1C(O)CC2(C)C3CCC4C(C)(C)C(=O)CCC4(C)C3CCC12C (stereo not given) | – | -18.4% [at 33.1 µM] | –
31 | C[C@@H]1O[C@@H](O[C@H]2[C@H](O[C@H]3[C@H](O[C@H]4CC[C@@]5(C)C(CC[C@]6(C)C5CC=C5[C@@H]7CC(C)(C)C[C@@H](O)[C@]7(C)CC[C@]56C)[C@@]4(C)CO)O[C@H](C(=O)O)[C@@H](O)[C@@H]3O)OC[C@H](O)[C@@H]2O)[C@H](O)[C@H](O)[C@H]1O (stereo not given in full) | – | -1.95% [at 15.1 µM] | –
32 | C=C(C(=O)O)C1CCC2(C)CCC(O)C(=C)C2C1 (stereo not given) | – | – | 8.91 µM (active)
33 | C=C(C(=O)O)[C@@H]1CC[C@@]2(C)CC[C@H](O)[C@@]2(C(C)=O)C1 | – | 0.306% | –
34 | CC(=O)SCC(=O)c1ccc(NS(=O)(=O)c2ccc(OCCCN(C)C)cc2)nc1 | – | -12.1% | –
35 | CC(C)(C)Nc1nc(Nc2ccc(C(N)=O)cc2)cc(N)c1C#N | inactive | – | –
36 | CC(=O)O[C@H]1CC[C@@]2(C)C(CC[C@@H](C)[C@]23Cc2c(O)cc4c(c2O3)CN([C@@H](CCC(=O)O)C(=O)O)C4=O)C1(C)C (stereo not given in full) | inactive [at 33.1 µM] | – | –
37 | O=C1NC(Cc2ccccc2)C(=O)N2CCCC12 (stereo not given) | – | -12.9% | –
38 | CC1(O)CC(O)C2(O)C=COC(O[C@@H]3O[C@H](CO)[C@@H](O)[C@H](O)[C@H]3O)C12 (stereo not given in full) | – | -22.3% [at 33.1 µM] | –
39 | CC(=O)OC1/C(C)=C/C(=O)C(OC(C)=O)C(C)(C)/C=C/C(C)C(=O)C2(OC(C)=O)CC(C)C(OC(=O)c3ccccc3)C12 (stereo not given) | – | -0.121% [at 15.1 µM] | –
40 | CC1=CC(=O)C2(OC3OC(C)C(O)C(OC(=O)/C=C/c4ccccc4)C3O)C=COC(OC3OC(CO)C(O)C(O)C3O)C12 (stereo not given) | – | -15.7% [at 15.1 µM] | –
